Measurements from PMC4552634, “A New Set of Chemical Starting Points with Plasmodium falciparum Transmission-Blocking Potential for Antimalarial Drug Discovery” (PLoS ONE, 2015).
Hit rate of the full screen: of about 13,000 compounds, about 3,200 (25%) showed an effect of 50% or more. This is one part of the list.

Test system: P. falciparum stage V gametocytes
Design: BacTiter-Glo ATP luminescence viability of purified stage V gametocytes in 384-well plates, per cent inhibition versus DMSO
Settings: 48 h, 5 µM; inhibitor

Row | SMILES | % Inhibition [%]
1 | O=C(CN1CCN(C(=O)c2ccco2)CC1)Nc1ccccc1Br [TCMDC-124849] | 32.72
2 | Cl.c1ccc2c(Nc3ccc(Cc4ccc(Nc5c6ccccc6nc6ccccc56)cc4)cc3)c3ccccc3nc2c1 [TCMDC-137354] | 113.6
3 | CCN(CC)C(=O)C1CCN(C(C(=O)N2CCN(CC(=O)N3CCCC3)CC2)c2cc3ccccc3o2)CC1 (stereo not drawn) [TCMDC-141126] | -9.75
4 | O=C(Nc1ccc(C(=O)Oc2ccc(-c3ccccc3)cc2)cc1)N[C@@H](Cc1ccc(O)cc1)C(=O)NC1CCN(Cc2ccc(O)cc2)C1 (stereo partly drawn) [TCMDC-135361] | -42.48
5 | CC(C)N1CCCN(C(=O)C2CCN(c3ccc(C(=O)N4CCCC4)cn3)CC2)CC1 [TCMDC-135636] | 39.57
6 | CO/C(=C\C=C\c1cc2cc(Cl)c(Cl)cc2[nH]1)C(=O)NCCCN1CCN(c2ccncc2)CC1 [TCMDC-139184] | 16.21
7 | CCC(C)Oc1ccc(CCCON2C(N)=NC(N)=NC2(C)C)cc1 (stereo not drawn) [TCMDC-131784] | 25.06
8 | CCN(CC)CCCNc1ncc2c(-c3ccc(NC(=O)Nc4cc(C(F)(F)F)ccc4F)cc3)nn(C)c2n1 [TCMDC-141583] | 96.86
9 | O=C(/C=C/C=C/c1ccccc1)NC1CCC(CN2CCC(c3c[nH]c4ccccc34)CC2)CC1 (stereo not drawn) [TCMDC-139708] | 100.6
10 | COc1ccc(Cl)cc1NC(=O)Nc1ccc2c(c1)CCN(C1CCC1)CC2 [TCMDC-136006] | 9.191
11 | COC(=O)c1cccc(CNCc2cccc(-c3ccc(-c4nc5cccc(C)c5[nH]4)s3)c2)c1.O=C(O)C(F)(F)F [TCMDC-132956] | -38.48
12 | CCC(C)Oc1ccc2nc(N)nc(N)c2c1Cl (stereo not drawn) [TCMDC-137760] | 3.28
13 | O=C(/C=C/c1ccc(Cl)c(Cl)c1)NCCCCCCN1CCCN(C(=O)Nc2cc(F)cc(F)c2)CC1 [TCMDC-135941] | 5.109
14 | CC1CCN(c2nc(C(=O)NCCc3ccc(Cl)c(Cl)c3)c(C(C)C)s2)CC1 [TCMDC-134836] | 1.732
15 | Cc1cc(N2CCCC2)nc(Nc2ccc(NC(=O)c3ccco3)cc2)n1 [TCMDC-124965] | -16.57
16 | COc1cccc(-c2[nH]c3ccccc3c2CN2CCC(c3c(C)cccc3C)CC2)c1 [TCMDC-141630] | 29.07
17 | O=C(Nc1ccc(-c2cccc(-c3nc4ccccc4[nH]3)c2)cc1)NC1CC1c1ccccc1 (stereo not drawn) [TCMDC-133257] | -13.71
18 | Cl.OCCNc1nc(Nc2ccc(Cl)cc2)nc2ccccc12 [TCMDC-125389] | 1.912
19 | CC[C@H]1CN2CC[C@H]1C[C@H]2[C@H](O)c1cc(-c2ccc(F)cc2C)nc2ccc(OC)cc12 [TCMDC-141197] | 26.99
20 | CN1Cc2ccc(NS(=O)(=O)c3ccc(-c4ccoc4)cc3)cc2C1 [TCMDC-141495] | 67.76
21 | NCc1ccc(CNCc2cccc(-c3ccc(-c4nc5ccccc5[nH]4)cc3)c2)cc1 [TCMDC-132815] | 106.4
22 | COc1ccc(C(=O)N2CCc3cc4nccc(N5CCN6CCC[C@H]6C5)c4cc32)cc1 [TCMDC-140035] | 84.78
23 | Cc1cnc(C(=O)Nc2ccc(-c3cccc(-c4nc5ccccc5[nH]4)c3)cc2)cn1 [TCMDC-137026] | -17.4

Row | SMILES | % Inhibition [%]
24 | O=C(/C=C/c1cccc(Cl)c1)N1CCC(C(O)CN2CCC3(CC2)CN(C(=O)/C=C/c2cccc(Cl)c2)c2ccccc23)CC1 (stereo not drawn) [TCMDC-134543] | 57.97
25 | N#Cc1cc(C(=O)c2cc(Cl)ccc2O)cn(-c2cc(Cl)cc(Cl)c2)c1=O [TCMDC-125188] | -6.306
26 | Cc1cccc(Cl)c1Nc1nnc(-c2cccc(C(=O)NC[C@@H]3CC[C@H]4C[C@@H]3C4(C)C)c2)o1 [TCMDC-135040] | -14.01
27 | O=C(Nc1cccc(-c2ccc(-c3nc4ccc(F)cc4[nH]3)cc2)c1)Nc1ccc(Cl)c(Cl)c1 [TCMDC-133280] | -66.79
28 | COc1cc(Cl)c(C)cc1N(Cc1ccccc1-c1ccccc1)S(=O)(=O)c1ccc(C(F)(F)F)cc1 [TCMDC-141750] | -7.334
29 | COc1ccc2nccc([C@@H](O)CN3CCC(NC(=O)c4ccc(C5(C(F)(F)F)N=N5)cc4)CC3)c2c1 [TCMDC-141324] | -7.709
30 | O=S(=O)(c1ccccc1OC(F)(F)F)C1CC2CCC(C1)N2S(=O)(=O)c1cccc(C(F)(F)F)c1 (stereo not drawn) [TCMDC-134266] | 7.024
31 | Cc1ccc(OCCCCONC(=O)c2ccccc2)cc1 [TCMDC-131756] | 2.332
32 | CCN(CC)CCCC(C)Nc1c2ccccc2nc2ccc3ccccc3c12 (stereo not drawn) [TCMDC-137518] | 45.6
33 | COc1ccc(NC(=O)[C@H](C)Nc2cc(C)nc(NCC3CCCCC3)n2)cc1 [TCMDC-134922] | -9.943
34 | C=CCOC(=O)N1CCC(CNCc2cccc(-c3ccc(-c4nc5cccc(C)c5[nH]4)s3)c2)C1.O=C(O)C(F)(F)F (stereo not drawn) [TCMDC-133043] | 63.05
35 | CO/C(=C\C=C\c1cc2cc(Cl)c(Cl)cc2[nH]1)C(=O)NCCCNCCN(C)c1ccccc1 [TCMDC-139496] | 56.16
36 | CC1CN(c2cnn(Cc3ccc(NC(=O)Nc4ccc(F)cc4[N+](=O)[O-])cc3)c(=O)c2Cl)CC(C)N1 (stereo not drawn) [TCMDC-141939] | 5.517
37 | O=C(/C=C/c1ccc2ccccc2c1)NC1CCC(CN2CCC(c3c[nH]c4ccccc34)CC2)CC1 (stereo not drawn) [TCMDC-139707] | 26.41
38 | O=C(c1ccccc1[N+](=O)[O-])N(Cc1ccccc1)c1ccccn1 [TCMDC-125748] | 16.59
39 | NC(=O)c1ccc(NCC(=O)Nc2cccc(-c3cccc(-c4nc5ccc(F)cc5[nH]4)c3)c2)cc1 [TCMDC-132163] | 90.29
40 | CC1(C)CCCN(c2ncc(-c3cccc(CNCc4ccccc4O)c3)cn2)C1 [TCMDC-133139] | 32.42
41 | CCOC(=O)NC1=NC(C)(C)N(OCCCOc2cc(Cl)c(Cl)cc2Cl)C(N)=N1 [TCMDC-131741] | -6.814
42 | Cc1cc(N2CCOCC2)nc2ccc(NC(=O)c3ccc(Cl)c([N+](=O)[O-])c3)cc12 [TCMDC-125441] | -11.29
43 | CCN(c1ccc(F)cc1)S(=O)(=O)c1cc(Br)cc2c1N(C(=O)C1CC1)CC2 [TCMDC-123802] | -9.966
44 | ON=C(c1nc2ccccc2[nH]1)c1nc2ccccc2[nH]1 [TCMDC-125758] | 102.3
45 | OC1CCC(Nc2ccc3ncc(-c4ccc5ccccc5c4)n3n2)CC1 (stereo not drawn) [TCMDC-136691] | 25.44
